# Experimental data published in the supplement of paper PMC8975748.
# Counter-ions that a name gives are not always drawn.
# System: Saccharomyces cerevisiae BY4741 SeMeCo community
# Test: z-score of subpopulation abundance vs DMSO median, subpopulation auxotrophic for H; higher = larger share of this subpopulation than in DMSO controls
# Conditions: 10 µM; 24 h; SM minimal medium; subpopulation (auxotrophy): H
# Procedure: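 Fluorescent four-plasmid SeMeCo (self-establishing metabolically cooperating S. cerevisiae BY4741 community; plasmids pH-mRuby2, pL-mWasabi, pU-eCFP, pM-TagRFP657) was grown 24 h in minimal SM medium with each Selleck FDA-approved drug at 10 µM in 384-well plates. Cells were fixed and imaged by high-content confocal microscopy. For each auxotrophic subpopulation (and the prototroph), a z-score gives the deviation from the DMSO vehicle-control population median.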
row,SMILES,z-score of subpopulation abundance
1,Cc1ncc([N+](=O)[O-])n1C [Dimetridazole],0.05
2,COc1cc(N)c(Cl)cc1C(=O)NC1CCN(CCCOc2ccc(F)cc2)CC1OC (stereo not given) [Cisapride hydrate],0.05
3,Nc1nc2c(ncn2COC(CO)CO)c(=O)[nH]1 [Ganciclovir],-0.43
4,Cc1c(OCC(F)(F)F)ccnc1C[S+]([O-])c1nc2ccccc2[nH]1 (stereo not given) [Lansoprazole],1.84
5,CO/N=C(\C(=O)N[C@@H]1C(=O)N2C(C(=O)OCOC(=O)C(C)(C)C)=C(/C=C\c3scnc3C)CS[C@H]12)c1csc(N)n1 [Cefditoren Pivoxil],0.56
6,OCCN1CCN(CCCN2c3ccccc3Sc3ccc(C(F)(F)F)cc32)CC1 [Fluphenazine dihydrochloride],1.1
7,CCCCCOc1ccccc1/C(=C\SC)n1ccnc1 [Neticonazole Hydrochloride],16.5
8,Cc1nc(NC(=O)N2CCC[C@H]2C(N)=O)sc1-c1ccnc(C(C)(C)C(F)(F)F)c1 [Alpelisib (BYL719)],0.36
9,CN1[C@@H]2CC[C@H]1C[C@@H](OC(c1ccccc1)c1ccccc1)C2 [Benztropine mesylate],-0.75
10,CC[C@H]1OC(=O)C[C@@H](O)[C@H](C)[C@@H](O[C@@H]2O[C@H](C)[C@@H](O)[C@H](N(C)C)[C@H]2O)[C@@H](CCN2C[C@H](C)C[C@H](C)C2)C[C@@H](C)C(=O)/C=C/C(C)=C/[C@@H]1CO[C@@H]1O[C@H](C)[C@@H](O)[C@@H](OC)[C@H]1OC [Tilmicosin],0.98
11,CN[C@@H]1[C@@H](O)[C@@H](O[C@@H]2[C@@H](O)[C@H](O[C@H]3O[C@H](CN)[C@@H](O)[C@H](O)[C@H]3O)[C@@H](N)C[C@H]2NC(=O)[C@@H](O)CN)OC[C@]1(C)O [Isepamicin Sulphate],-0.38
12,CCOc1cc(N)c(Cl)cc1C(=O)NCC1CN(Cc2ccc(F)cc2)CCO1 (stereo not given) [Mosapride Citrate],-0.34
13,CCOC(=O)C1=C(COCCN)NC(C)=C(C(=O)OC)C1c1ccccc1Cl (stereo not given) [Amlodipine],3.95
14,Nc1nc(O)c2ncn(CCC(CO)CO)c2n1 [Penciclovir],0.22
15,CCCC(=O)OCOC(=O)C1=C(C)NC(C)=C(C(=O)OC)C1c1cccc(Cl)c1Cl (stereo not given) [Clevidipine Butyrate],1.96
16,Cc1nc(C)c(Cl)c(O)c1Cl [Clopidol],0.6
17,CC[C@H]1OC(=O)[C@H](C)[C@@H](O[C@H]2C[C@@](C)(OC)[C@@H](O)[C@H](C)O2)[C@H](C)[C@@H](O[C@@H]2O[C@H](C)C[C@H](N(C)C)[C@H]2O)[C@](C)(O)C[C@@H](C)C(=O)[C@H](C)[C@H]2OC(=O)O[C@@]21C [Erythromycin Cyclocarbonate],2.08
18,C[C@@H](O)[C@H]1C(=O)N2C(C(=O)O)=C(S[C@@H]3CN[C@H](C(=O)Nc4cccc(C(=O)O)c4)C3)[C@H](C)[C@H]12 [Ertapenem sodium],0.48
19,CCC1(c2ccccc2)C(=O)NCNC1=O [Primidone],-0.52
20,CO/N=C(\C(=O)N[C@@H]1C(=O)N2C(C(=O)[O-])=C(C[N+]3(C)CCCC3)CS[C@H]12)c1csc(N)n1 [Cefepime Dihydrochloride Monohydrate],0.4

row,SMILES,z-score of subpopulation abundance
1,CCCOc1ccc2c(c1)CC[C@@H]1[C@@H]2CC[C@]2(C)[C@@H](OC)CC[C@@H]12 [Promestriene],0.19
2,CCN(CC)CCOC(=O)c1ccc(N)cc1 [Procaine],-0.4
3,NS(=O)(=O)Cc1noc2ccccc12 [Zonisamide],0.46
4,CN(C)C(=O)COC(=O)Cc1ccc(OC(=O)c2ccc(NC(=N)N)cc2)cc1 [Camostat Mesilate],0.16
5,COc1ccc2cc(C(=O)O)ccc2c1 [6-Methoxy-2-naphthoic acid],2.01
6,N=C(N)NC(=O)c1nc(Cl)c(N)nc1N [Amiloride HCl dihydrate],0.83
7,Fc1ccc([C@@H]2CCNC[C@H]2COc2ccc3c(c2)OCO3)cc1 [Paroxetine HCl],0.09
8,Cc1c[nH]c(=O)[nH]c1=O [Thymine],-0.36
9,CCOC(=O)C1=C(COCCN)NC(C)=C(C(=O)OC)[C@@H]1c1ccccc1Cl [Levamlodipine],2.66
10,CN(C)CCC=C1c2ccccc2C=Cc2ccccc21 [Cyclobenzaprine HCl],-0.68
11,COc1ccnc(C[S+]([O-])c2nc3cc(-n4cccc4)ccc3[nH]2)c1C (stereo not given) [Ilaprazole],4.64
12,CC(c1cc2ccccc2s1)N(O)C(N)=O (stereo not given) [Zileuton],-0.65
13,CO/N=C(\C(=O)N[C@@H]1C(=O)N2C(C(=O)[O-])=C(C[n+]3cccc4c3CCC4)CS[C@H]12)c1csc(N)n1 [Cefpirome sulfate],0.64
14,CN1CCN(C2=Nc3cc(Cl)ccc3Nc3ccccc32)CC1 [Clozapine],-0.49
15,c1ccc2[nH]c(-c3cscn3)nc2c1 [Thiabendazole],-0.52
16,Oc1c(Br)cc(Br)c2cccnc12 [Broxyquinoline],11.6
17,CNCCC(Oc1ccc(C(F)(F)F)cc1)c1ccccc1 (stereo not given) [Fluoxetine HCl],-0.47
18,COc1ccc(C[C@H](N)C(=O)N[C@H]2[C@@H](O)[C@H](n3cnc4c(N(C)C)ncnc43)O[C@@H]2CO)cc1 [Puromycin 2HCl],-0.66
19,CN(C)CCCN1c2ccccc2CCc2ccc(Cl)cc21 [Clomipramine HCl],-0.49
20,CC1=C[C@H]2C(=O)O[C@H]3C[C@@H](C/C=C(\C)C[C@@H](C)/C=C/C=C4\CO[C@H](/C1=N\O)[C@@]42O)O[C@@]1(CC[C@H](C)[C@@H](C)O1)C3.CC[C@H]1O[C@]2(CC[C@@H]1C)C[C@@H]1C[C@@H](C/C=C(\C)C[C@@H](C)/C=C/C=C3\CO[C@@H]4/C(=N\O)C(C)=C[C@@H](C(=O)O1)[C@]34O)O2 [Milbemycin Oxime],2.17
